The list is not random: actives were taken first. Their share in the collection is about 19%.
HT1080 IDH1KD tx: HT-1080 IDH1 knockdown cell toxicity (counter line). HT-1080 IDH1 knockdown viability, ATP luminescence, 48 h. Potency, µM (titrated, usually from 46.1 µM), without a hit: at the highest dose activity, negative = toxicity, most hits filed as cytotoxic. 360,000 compounds, 2% hits;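 note: potency is the fitted concentration of half-maximal effect; 0% = DMSO wells and -100% = cell-free medium wells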
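Knockdown cells (IDH1KD HT-1080) received compounds 2 h after plating at 750 cells/well and were kept 48 h at 37 °C in 5% FBS RPMI. A CellTiter-Glo luminescence read gave % activity for curve fitting.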
TDP1 cell noCPT: qHTS for Inhibitors of human tyrosyl-DNA phosphodiesterase 1 (TDP1): qHTS in cells in absence of CPT. DT40 Tdp1-/- hTDP1 cells, no CPT, ATP luminescence, 48 h. Potency, µM (top dose mostly 46.2 µM), inactives show top-dose activity change, negative = growth inhibition, hits mostly inhibitors. 420,000 compounds, 15% hits. AID 686978, 2013; note: potency is the fitted concentration of half-maximal effect; nearly all actives have a fitted effect of over 55% in size
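Chicken DT40 Tdp1-/- cells stably complemented with human TDP1 were seeded at 400 cells/well with DMSO in place of 20 nM camptothecin. After compound pinning, cells grew at least 48 hr at 37 °C; viability read by CellTiter-Glo luminescence.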
HT1080-NT tox: kills 2HG-producing HT-1080-NT fibrosarcoma cells; HT-1080-NT fibrosarcoma viability, CellTiter-Glo ATP luminescence, 48 h; Potency, µM (top dose mostly 46.1 µM), without a hit: at the highest dose activity, negative = less viability, most hits filed as cytotoxic; 360,000 compounds, 1.6% hits;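 note: NT is the 2HG producing partner of a matched IDH1 knockdown line; potency is the fitted concentration of half-maximal effect; 0% = DMSO-treated cells and -100% = media-only wells without cells; nearly all actives have a fitted effect of over 55% in size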
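HT-1080-NT; 750 cells/well; 5% FBS RPMI; 48 h compound, 37 degrees C; CellTiter-Glo luminescence; curve fitting and curve-class assignment.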
ELG1 repair inh: ELG1-dependent DNA repair inhibition; HEK293T ELG1-luciferase reporter, luminescence, 16 h; DNA damage induced by 5-fluorouridine; Potency, µM (doses to about 46.1 µM), for the others: at the highest dose activity change, negative = inhibition, hits mostly inhibitors; 330,000 compounds, 2.3% hits; AID 504467; note: potency is the fitted concentration of half-maximal effect; nearly all actives have a fitted effect of over 55% in size
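DMSO vehicle served as the neutral condition. Each well held 2,000 cells given 5-fluorouridine plus compound; after 16 hr at 37 °C/5% CO2, ONE-Glo was added and luciferase measured 30 min later.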
IL1B secr inh: inflammasome signaling inhibition, IL-1 beta readout; 360,000 compounds, 4.7% hits; activity change, % at 57.5 µM; THP-1 LPS/ATP IL-1B secretion, AlphaLISA, 16 h; hits give low values; in the data active = activity change below about -50%; inconclusive = mostly about -30% to -49%
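Secreted IL-1B measured by AlphaLISA bead assay after 16 h compound exposure of THP-1 cells; compounds (final up to 57.5 uM) added 1 h before LPS (250 ng/mL) and ATP (1.25 mM) stimulation; lower signal means less secretion.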
TDP1 cell CPT: growth inhibition of DT40 Tdp1-/-;hTDP1 cells with camptothecin (screen for TDP1 inhibitors); 420,000 compounds, 12% hits; chicken DT40 Tdp1-/-;hTDP1 cells + 20 nM CPT, ATP luminescence, 48 h; Potency, µM (series often up to 46.2 µM), inactives show at the top dose activity change, negative = growth inhibition, most hits filed as inhibitors; note: potency is the fitted concentration of half-maximal effect; nearly all actives have a fitted effect of over 55% in size
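Cell growth measured by CellTiter-Glo luminescence after a minimum 48 h, 37 C compound exposure with 20 nM CPT in Tdp1-knockout DT40 cells stably expressing hTDP1, seeded 400/well; qHTS titration format.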
* = called active by the depositor; ? = inconclusive; . = no result given. Unless noted, calls come from the whole dose curve; as a rule, active = well fitted curve in the direction sought with a large enough effect; inconclusive = small, poorly fitted or top-dose-only effect, or another doubt; inactive = no such curve, though single readings can be large; an effect the other way counts as inactive or inconclusive. Unless noted, % is set by controls: 0 for no effect and ±100 for the full control effect.

SMILES | HT1080 IDH1KD tx | TDP1 cell noCPT | HT1080-NT tox | ELG1 repair inh | IL1B secr inh | TDP1 cell CPT
Cc1cccc(NC(=O)CSc2nc3ccc(NC(=O)c4cccs4)cc3s2)c1 | . | 8.2µM* | . | . | . | 13µM*
N#Cc1ccc(NS(=O)(=O)c2ccc(-c3cnc(C4CC4)o3)cc2)cc1 | . | ? | . | . | . | 18µM*
O=C(NCc1ccccc1)C1c2ccccc2OCC(=O)N1Cc1cccnc1 (stereo unspecified) | 2% | -5% | -5% | . | 1 | -3%
Cc1cc2nc(CCN(C(=S)NCC3CCCO3)C3CCCC3)[nH]c2cc1C (stereo unspecified) | 4% | ? | 8% | ? | -52* | ?
COc1ccc(-c2cc(C(F)(F)F)n3ncc(C(=O)N4CCCCC4c4cccnc4)c3n2)cc1 (stereo unspecified) | 1% | ? | -2% | ? | -8 | 16µM*
COc1ccc(-c2cc(=O)[nH][nH]2)cc1OC | 13% | -4% | 2% | 2% | -1 | -6%
Cc1ccc(OCCOc2cccc3ccc(C)nc23)c([N+](=O)[O-])c1 | -8% | 16µM* | -20% | -3% | 24 | ?
CC1CCN(S(=O)(=O)c2ccc3nc(NCc4ccc(N(C)C)cc4)ccc3c2)CC1 | . | 12µM* | . | . | . | 23µM*
O=C(NCCc1ccccc1)C1Cc2c(-c3ccc(Cl)cc3)ccnc2O1 (stereo unspecified) | -22% | ? | -12% | . | 22 | ?
CCC(=O)O | . | -16% | . | . | . | -3%
CC1Cc2nc(SCC(=O)NCC3CCCO3)n(-c3ccc(F)cc3)c(=O)c2S1 (stereo unspecified) | 11% | -17% | -1% | -5% | -8 | 5%
CC(=O)c1ccc(OCCNS(=O)(=O)c2ccc(-n3cnnn3)c(C)c2)cc1 | -1% | ? | 0% | ? | 0 | 13µM*
CN(C)S(=O)(=O)c1ccc(-c2csc(N/N=C/c3ccco3)n2)cc1 | -13% | 8.2µM* | -23% | ? | -94* | 12µM*
Cc1cccc(-n2ncc(C(=O)Nc3ccc4c(c3)OCO4)c2C2CCN(C(=O)OC(C)(C)C)CC2)c1 | . | ? | . | . | . | 18µM*
COc1ccc(C(=O)C(=O)N2CCC(Cc3ccccc3)CC2)cc1OC | -16% | 21µM* | -14% | . | -15 | ?
CCc1ccc(CNC(=O)C2CCN(C(=O)N3CC(CC)Oc4ccc(C)cc43)CC2)cc1 (stereo unspecified) | . | 21µM* | . | . | . | 21µM*
COCCNC(=O)C1(C)CCCN(C(=O)c2ccc3c(c2)OCO3)C1 (stereo unspecified) | 22% | 0% | ? | . | 19 | -3%
C1=Cc2ccccc2/C1=C/c1ccc(/C=C2\C=Cc3ccccc32)cc1 | . | 6% | . | . | . | 8%
COCCC(=O)N1CCCC(C(=O)c2ccc(C(F)(F)F)cc2)C1 (stereo unspecified) | -2% | -24% | 2% | 13% | 44 | -22%
COc1cccc(CN(C)C(=O)c2ccc(N3CCCC3)c([N+](=O)[O-])c2)c1 | -6% | 23µM* | 0% | 0% | -27 | 16µM*
C=C1CCN([C@@H](Cc2ccccc2)C(=O)NCCC(C)C)S(=O)(=O)c2ccccc21 | 9% | ? | 0% | . | -5 | -10%
Cc1ccccc1NC(=S)NCc1cccn1C | 6% | -1% | 3% | -7% | 5 | 3%

High-throughput results from PubChem BioAssay.
